Screening data from PubChem BioAssay.
PfM18AAP inh-1: PfM18AAP enzyme inhibition. 290,000 compounds, 1.2% hits. inhibition, % at 7.35 µM. AID 1822. recombinant PfM18AAP, H-Glu-NHMec fluorogenic cleavage;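 active = inhibition above the campaign mean inhibition over all tested compounds plus 3 SD, cut at about 28% in these data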
IDE cell inh: inhibits human insulin-degrading enzyme in HEK cells. FAbetaB cleavage, fluorescence polarization. inhibition, % at 5.59 µM. 320,000 compounds, 0.41% hits;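 active = percent inhibition above the average of all tested compounds plus 3 SD, set per screening campaign, cut at about 16% in these data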;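 also: IDE supplied by intact live HEK cells; FP after avidin binding of uncleaved biotin substrate so inhibition keeps polarization high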
CaV13 ICDI inh: Primary screen for inhibitors of IQ motif and Ca2+-dependent inactivation inhibitor domain binding in CACNA1D, Förster resonance energy transfer in living cells, …. HEK cells, CFP/YFP FRET ICDI-IQ, plate reader, 10 min; percent FRET-ratio fall versus neutral wells. inhibition, % at 12.3 µM. 340,000 compounds, 0.098% hits;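 active = mean replicate inhibition of at least 30% and at least 1% of replicates passing that level; inconclusive = only one of the two criteria is met; inactive = neither criterion is met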
PolyA inh: inhibitors of polyadenylation in S. cerevisiae; activity score, % at 12 µM; 300,000 compounds, 0.02% hits; S. cerevisiae SKY197-pL101 polyadenylation reporter, beta-gal luminescence; efflux-impaired pdr1/pdr3 knockout yeast; score 100 = 6 SD above DMSO;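 active = lowest replicate activity score at least 50, where 100 means six control SD above control mean; inconclusive = lowest score under 50 but half or more replicates reach 50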;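 also: yeast exposed to compound for 9 h at 30 °C; higher score means more reporter readthrough which indicates perturbed polyadenylation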
ALR H2O2 inh: inhibitors of human sulfhydryl oxidase ALR; purified ALR, DTT oxidation, H2O2 HRP-luminol luminescence; inhibition, % (test concentration not listed); 290,000 compounds, 3.8% hits; AID 485317;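 active = mean replicate inhibition above about 79%, with every replicate also reaching it, limit read from the data; inconclusive = only one of the two criteria met; inactive = mean below limit and not every replicate reaching it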
Target sequence (P55789 whole entry, looked up): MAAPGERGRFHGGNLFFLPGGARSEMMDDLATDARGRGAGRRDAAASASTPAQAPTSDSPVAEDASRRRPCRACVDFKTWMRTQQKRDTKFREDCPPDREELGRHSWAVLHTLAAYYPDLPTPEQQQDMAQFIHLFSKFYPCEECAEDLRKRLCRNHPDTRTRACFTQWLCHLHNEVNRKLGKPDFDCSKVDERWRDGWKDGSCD
IDE cell activ: IDE (human) activation, cell-based; activation, % at 5.96 µM; P14735; AID 493087; HEK cells, FAbeta-B cleavage, fluorescence polarization; 0% vehicle, 100% cell-free pure enzyme wells; 340,000 compounds, 0.073% hits;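 active = activation above the mean of all tested compounds plus 3 SD, set per screening campaign, cut at about 17% in these data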
PfM18AAP inh-2: PfM18AAP inhibition, confirmation. inhibition, % at 7.35 µM. shares compounds with PfM18AAP inh-1. 2,400 compounds, 28% hits. recombinant PfM18AAP, H-Glu-NHMec fluorogenic cleavage. AID 2170;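 active = mean inhibition over replicate wells above the hit cutoff set for the earlier primary screen, cut at about 29% in these data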
CTSL1 confirm: counter-screen for PFM18AAP inhibitors: confirmation of human cathepsin L inhibitors; purified cathepsin L1, Z-Leu-Arg-MCA fluorescence; AID 2178; inhibition, % at 5.96 µM; shares compounds with PfM18AAP inh-1; 2,400 tested, under 10 active;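 active = average inhibition across replicates above the hit cutoff set in the earlier primary screen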
Target sequence (P07711 whole entry, looked up): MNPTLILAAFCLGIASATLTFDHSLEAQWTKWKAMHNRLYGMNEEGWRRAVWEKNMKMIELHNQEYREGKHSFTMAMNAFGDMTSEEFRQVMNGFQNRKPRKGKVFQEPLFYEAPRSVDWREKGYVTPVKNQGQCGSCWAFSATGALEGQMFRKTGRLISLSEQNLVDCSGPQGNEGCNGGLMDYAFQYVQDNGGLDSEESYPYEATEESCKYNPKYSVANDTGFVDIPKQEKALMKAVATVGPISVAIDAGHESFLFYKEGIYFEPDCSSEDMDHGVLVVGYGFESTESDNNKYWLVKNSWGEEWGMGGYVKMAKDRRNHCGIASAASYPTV
Large screens that a line does not name were inactive (follow-up assays come after a bar, where shown). Sampled rows, rich in hits. Any-hit rate of the full collection: about 4.1%.

CCCCC(=O)Nc1ccc(C)c(S(=O)(=O)N2CCCCCC2)c1	none (no result: PfM18AAP inh-1, PolyA inh)
C/C(=N/NS(=O)(=O)c1cccc([N+](=O)[O-])c1)c1ccncc1	PfM18AAP inh-1 44 | PfM18AAP inh-2 inactive | CTSL1 confirm inactive
C/C(=N\Nc1cccc(C(=O)O)c1)c1ccc(Cl)s1	PfM18AAP inh-1 41, ALR H2O2 inh 98 | PfM18AAP inh-2 inactive | CTSL1 confirm inactive
Cc1cc(C)c(NC(=O)CNC(=O)COC(=O)Cc2cccs2)c(C)c1	none (no result: PfM18AAP inh-1)
NS(=O)(=O)c1ccc(Nc2nc(-c3ccc(O)cc3)cs2)cc1	PfM18AAP inh-1 45, ALR H2O2 inh inconclusive | PfM18AAP inh-2 44 | CTSL1 confirm inactive
Clc1ccc(NCn2cncn2)nc1	PfM18AAP inh-1 78.5, PolyA inh inconclusive (no result: CaV13 ICDI inh) | PfM18AAP inh-2 63.5 | CTSL1 confirm inactive
CCN1/C(=C2\C(=O)N(C)C(=S)N2C)C=Cc2cc(OC)ccc21	PfM18AAP inh-1 34 | PfM18AAP inh-2 inactive | CTSL1 confirm inactive
O=[N+]([O-])c1ccc2nc(CCCc3nc4ccc([N+](=O)[O-])cc4[nH]3)[nH]c2c1	none
Cc1cc(C)nc(SC/C=C/c2ccccc2)n1	PfM18AAP inh-1 34.2 | PfM18AAP inh-2 inactive | CTSL1 confirm inactive
Cn1c(CCNC(=O)c2ccccc2F)nnc1SCC(=O)Nc1ccccc1F	none
O=C(O)c1c2c(nc3ccc(S(=O)(=O)N4CCC(C(=O)NCc5ccccc5Cl)CC4)cc13)CCCC2	none
CCOC(=O)c1c(N)sc2c1C1CCN2CC1	PfM18AAP inh-1 50, ALR H2O2 inh 98 | PfM18AAP inh-2 inactive | CTSL1 confirm inactive
CCCN(CCC)CCCNS(=O)(=O)c1ccc2c(c1)oc(=O)n2C	none
COc1cc(CNc2ccc(CNc3ncn[nH]3)cc2)ccc1OCC(=O)NC(C)(C)C	PfM18AAP inh-1 46.9 | PfM18AAP inh-2 inactive | CTSL1 confirm inactive
Cc1ccc(C(=S)N2CCN(Cc3ccccc3)CC2)cc1	PfM18AAP inh-1 52 | PfM18AAP inh-2 inactive | CTSL1 confirm inactive
O=C(O)C1C(c2ccccc2)C(C(=O)Oc2ccc(O)cc2)C1c1ccccc1 (stereo not drawn)	ALR H2O2 inh 94.4
CCOC(=O)C1=C(CS(=O)(=O)c2ccc(F)cc2)NC(=O)NC1c1ccc(O)c(O)c1 (stereo not drawn)	PfM18AAP inh-1 79 | PfM18AAP inh-2 62 | CTSL1 confirm inactive
C=CCOc1ccc(C2/C(=C(/O)c3ccc(OC)cc3)C(=O)C(=O)N2CCN2CCNCC2)cc1 (stereo not drawn)	none
COc1ccc(CN(C)Cc2c(O)ccc3ccccc23)cc1	PfM18AAP inh-1 47 | PfM18AAP inh-2 inactive | CTSL1 confirm inactive
CCC1CCCCN1C(=O)CCC(=O)Nc1nnc(C(F)(F)F)s1 (stereo not drawn)	none
CCc1nnc(NC(=O)CSc2nnc(COc3cccc(C)c3)o2)s1	PfM18AAP inh-1 47 | PfM18AAP inh-2 inactive | CTSL1 confirm inactive
Nc1nncn1C(=O)CCCOc1ccccc1	PfM18AAP inh-1 35.2 | PfM18AAP inh-2 50.3 | CTSL1 confirm inactive
COC(=O)c1cc2c(c3c4cc(OC)ccc4n(S(=O)(=O)c4ccc(OC)cc4)c13)C(=O)N(Cc1ccc(N(C)C)cc1)C2	none (no result: PfM18AAP inh-1, IDE cell inh, PolyA inh, ALR H2O2 inh, IDE cell activ)
O=C(O)c1ccc(/C=N/Nc2ncc(C(F)(F)F)cc2Cl)cc1	PfM18AAP inh-1 48 (no result: ALR H2O2 inh) | PfM18AAP inh-2 inactive | CTSL1 confirm inactive
CCc1nnc(NC(=O)CSc2nnc(COc3ccccc3C)o2)s1	none
O=C(Cc1ccccc1)NCC(=O)OCC(=O)c1ccc([N+](=O)[O-])cc1	PfM18AAP inh-1 39.5 (no result: ALR H2O2 inh) | PfM18AAP inh-2 inactive | CTSL1 confirm inactive
CN(C)/N=C/C=C1\CCC/C(=C\c2ccc(F)c(F)c2)C1=O	PfM18AAP inh-1 37.8 (no result: IDE cell activ) | PfM18AAP inh-2 inactive | CTSL1 confirm inactive
COc1cccc(NC(=O)c2cc3cccc(OC)c3o/c2=N\O)c1	PfM18AAP inh-1 51 (no result: CaV13 ICDI inh, IDE cell activ) | PfM18AAP inh-2 inactive | CTSL1 confirm inactive
COc1ccc(NC(=O)CCS(=O)(=O)c2ccc3c(c2)CCN3C(C)=O)cc1	none
O=C(O)Cn1c2ccccc2c2ccccc21	none
CCOC(=O)c1ccc2[nH]c3ccccc3c2c1	none (no result: CaV13 ICDI inh)
CCOC(=O)C1=C(C)NC(SCC(=O)OC)=C(C#N)C1c1ccc(C(=O)OC)cc1 (stereo not drawn)	PfM18AAP inh-1 36 | PfM18AAP inh-2 inactive | CTSL1 confirm inactive
COc1ccc(CC(=O)NCc2n[nH]c(=S)n2-c2cccc(C)c2)cc1	PfM18AAP inh-1 40 | PfM18AAP inh-2 inactive | CTSL1 confirm inactive
O=C(O)c1cc(N/N=C/c2ccc3c(c2)OCO3)ccc1Cl	none
Cn1c(=O)oc2cc(S(=O)(=O)Nc3ccc(Cl)cc3)ccc21	none
CC(C)(O)CC[C@@H](O)[C@](C)(O)C1CC[C@@]2(O)C3=CC(=O)[C@]4(O)C[C@@H](O)[C@@H](O)C[C@]4(C)C3CC[C@]12C (stereo partly drawn)	none (no result: PfM18AAP inh-1, PolyA inh)
CCCCn1c(=O)c2ccccc2n2c(=S)[nH]nc12	PfM18AAP inh-1 32 | PfM18AAP inh-2 inactive | CTSL1 confirm inactive
Cc1ccc(-n2c(CNc3ccc(C)c(Cl)c3)n[nH]c2=S)cc1	none
CC(=O)c1ccc(NC(=O)C[n+]2cccc(C)c2)cc1	none
Cc1cccc(NC(=O)CCCCC(=O)Nc2cccc(C)c2)c1	none (no result: PfM18AAP inh-1, IDE cell activ)
COc1ccc(C2SCC(=O)N2c2ccccc2)cc1 (stereo not drawn)	none (no result: ALR H2O2 inh)
O=C(C[C@@H]1C/C=C/CCCC(=O)O[C@H](c2ccccc2)CNC1=O)NCCO	none (no result: PfM18AAP inh-1, PolyA inh)
O=C(/C=C/c1ccccc1)c1ccc2c(c1)OCCCCO2	none
O=C(O)C=C(Br)Br	none (no result: CaV13 ICDI inh)
Cc1ccc(NC(=O)CCCn2nc(C)c3c(C)n(-c4ccccc4)nc3c2=O)c(Cl)c1	none
COc1cc(/C=N/NC(=O)CC#N)cc(Br)c1O	PfM18AAP inh-1 57 | PfM18AAP inh-2 inactive | CTSL1 confirm inactive
Cc1ccc(C2=Nc3ccccc3SC(c3cccc([N+](=O)[O-])c3)C2)cc1 (stereo not drawn)	PfM18AAP inh-1 32.6 | PfM18AAP inh-2 inactive | CTSL1 confirm inactive
C=C(C)CCC(C)N1CCC(n2nccc2NC(=O)CCOc2ccccc2)CC1 (stereo not drawn)	none
Cc1ccc(C)c(S(=O)(=O)NNC(=O)c2sc(NS(=O)(=O)c3ccccc3)nc2C)c1	PfM18AAP inh-1 36 | PfM18AAP inh-2 inactive | CTSL1 confirm inactive
Cc1ccc(/C=N/Nc2nc(Cl)c(Cl)cc2Cl)s1	PfM18AAP inh-1 46 | PfM18AAP inh-2 inactive | CTSL1 confirm inactive
C/C(=N\NS(=O)(=O)c1ccc(Br)cc1)c1ccncc1	PfM18AAP inh-1 53 | PfM18AAP inh-2 inactive | CTSL1 confirm inactive
O=C(NCc1ccco1)c1sc(=S)n2c1[nH]c(=O)c1ccccc12	ALR H2O2 inh 98
